Shown are actives, neighbours in structure and some others; about 0.45% of the full set was active somewhere.
FMDV antiviral: Primary qHTS Assay for Foot and Mouth Disease Virus Antivirals against NCGC Sytravon and CBC Compound Libraries: Firefly Luciferase Signal; 0.23% of 120,000 active; Potency, µM (doses to about 57.5 µM), without a hit: top-dose activity change, negative = inhibition, most hits filed as inhibitors; FMDV antiviral cell assay, firefly luciferase signal; AID 1745856, 2022; also: nearly all actives have a fitted effect of over 60% in size
FMDV Renilla: Primary qHTS Assay for Foot and Mouth Disease Virus Antivirals against NCGC Sytravon and CBC Compound Libraries: Renilla Luciferase Signal; FMDV replicon cells, Renilla luciferase signal; Potency, µM (titrated, usually from 57.5 µM), for inactives: top-dose activity change, negative = inhibition, actives largely listed as inhibitors; 0.32% of 120,000 active; also: nearly all actives have a fitted effect of over 55% in size
The depositor's hits bear a star; ? = inconclusive; [ ] = another dose, or the depositor's remark. Calls follow the shape of the full dose curve. % is scaled to controls: 0 for no effect and ±100 for the full control effect; potency is read from the fitted curve at half-maximal effect.

SMILES | FMDV antiviral | FMDV Renilla
CNc1snc(C)c1C(=O)OCc1csc(-c2ccc(F)cc2)n1 | ? | 0.708µM*
CCN1CCN(CCOc2ccc3c(=O)c(-c4ccc(Br)cc4)coc3c2)CC1 | 36.6% | ?
CC(=O)c1c(C)[nH]c(C(=O)OC(C)c2nc(-c3ccccc3)no2)c1C (stereo not given) | ? | 28.2µM*
O=C(Nc1nc(-c2ccc(Cl)cc2)cs1)C1CCN(C(=O)c2ccoc2)CC1 | ? | 10µM*
COc1ccc(C(C)=O)cc1COc1ccccc1C#N | 21.5% | 33.7%
COC(=O)c1ccc(/C=N/OCc2ccc(Cl)c(Cl)c2)cc1 | -5.9% | -1.9%
CC12CC[C@H]3[C@@H](CCC4(O)CC(O[N+](=O)[O-])CCC34CO[N+](=O)[O-])C1(O)CCC2C1=CC(=O)OC1 (stereo not given in full) | ? | 10µM*
C=C(C)COc1ccc2c(=O)c(Oc3ccc(OC)cc3)c(C)oc2c1 | 45.5% | 22.1%
Cn1c(=O)c2c(nc(NCCCCO)n2Cc2ccccc2Cl)n(C)c1=O | -6.4% | -8.9%
Cn1c(=O)c2c(nc(NCCO)n2Cc2ccccc2F)n(C)c1=O | 12.6µM* | 12.6µM*
CO/C=C(/C(=O)OC)c1ccccc1Oc1cc(Oc2ccccc2C#N)ncn1 | ? | 17.8µM*
O=C1CCCc2c(O)cccc21 | 22.0%[11.5 µM] | -7.0%
Cn1c(=O)c2c(nc(NCCO)n2Cc2cccc(Br)c2)n(C)c1=O | ? | 12.6µM*
Cc1ccc(C)c(-c2cc(C(=O)Nc3cc(C)on3)c3ccccc3n2)c1 | -13.5% | -8.6%
CS(=O)(=O)N1CCCc2cc(C(=O)c3cc4ccccc4o3)ccc21 | -17.3% | ?
Cc1cccc(NC(=O)c2ccc3c(c2)NC(=O)CS3)c1 | 133.7% | -2.6%
CN(Cc1cccs1)C(=O)Cc1n[nH]c(=O)c2ccccc12 | 14.5% | -0.5%
COC(=O)c1ccc(CNC(=O)NCC2(c3ccccc3)CC2)cc1 | 2.1% | 6.3%
Cc1ccccc1-n1nc(CO)c(C(=O)NCC(c2ccccc2)c2ccccc2)n1 | ? | 8.91µM*
Cc1cc(C)c(OCC(=O)NC2=NCCS2)c(C)c1 | 29.2% | 7.4%
CC(=O)c1c(C)[nH]c(C(=O)C(C)Sc2ccccc2Br)c1C (stereo not given) | 25.1µM* | 0.0%
Cc1ccccc1CNc1ncnc2ccccc12 | 11.2µM* | ?
CC(=O)c1c(C)[nH]c(C(=O)CSc2ccc(Br)cc2)c1C | 48.1% | -18.4%
C=CCNC(=O)NC(=O)CNc1cc(C(F)(F)F)cc(C(F)(F)F)c1 | 14.5% | -1.2%
Cn1cc(C(=O)NC2(C)CCS(=O)(=O)C2)c2ccccc21 (stereo not given) | -3.4% | -11.4%
SMILES | FMDV antiviral | FMDV Renilla
COc1ccc(CN(C(=O)c2cccc(C#N)c2)C(C)C2CC2)cc1 (stereo not given) | 0.0% | 25.8%
CCOC(=O)c1sc2nc(CN(C)Cc3ccccc3)[nH]c(=O)c2c1C | 17.5% | -5.3%
COC(=O)c1cc2cc3ccccc3nc2s1 | 186.1% | 13.4%
Cc1cc(C)cc(Oc2nc(-c3ccncc3)nc3ccccc23)c1 | 0.2% | -9.2%
Cc1c(C(=O)N(C)Cc2nc3ccsc3c(=O)[nH]2)cnn1-c1ccccc1F | 23.1% | 8.0%
Cc1cc(C(C#N)c2ccc(Cl)cc2)c(Cl)cc1NC(=O)CCc1ccccc1 (stereo not given) | 0.9% | 1.8%
CC(=O)N1CCCc2ccc(NC(=O)c3ccc(C(F)(F)F)cc3)cc21 | 3.16µM* | 0.7%
O=C(NCc1ccccn1)c1ccc(C2CCCCC2)cc1 | 0.0% | 7.8%
COc1ccc(C)cc1NC(=O)Cn1c(=O)oc2cc(S(=O)(=O)N3CCCCC3)ccc21 | 11.4% | 12.8%
CCn1cc(C(=O)Cn2c(C)nc3ccccc32)c2ccccc21 | ? | 8.91µM*
CCCCCn1c(=N)n(CC(O)COc2cccc(C)c2)c2ccccc21 (stereo not given) | ? | 25.1µM*
COCCn1c(C)cc(C(=O)CSc2nnc(CN3CCCC3)n2-c2ccccc2)c1C | 3.7% | -12.2%
C/C=C/C=C/C(=O)NC1CC2CCC1(C)C2(C)C (stereo not given) | 22.1% | -3.1%
Cc1sc2ncnc(N3CCOCC3)c2c1-c1ccc(F)cc1 | -8.5% | -6.6%
CC(C)Oc1cccc(Cn2cnc3c2c(=O)n(C)c(=O)n3C)c1 | 3.55µM* | 3.55µM*
COC(=O)[C@H](CC(C)C)NC(=O)N1CCc2[nH]cnc2C1c1ccc(OC)cc1F (stereo not given in full) | 36.2% | 52.0%
CC(Cc1ccco1)NC(=O)CCc1nc(C(C)(C)C)no1 (stereo not given) | 16.1% | 6.5%
O=[N+]([O-])c1ccc(NC(c2ccccc2)c2ccccn2)c2ccncc12 (stereo not given) | -8.1% | -4.5%
Cc1cccc(C(=O)N(Cc2ccco2)c2ccccn2)c1 | 125.4% | 42.4%
CCN(Cc1ccc(OC)cc1)Cc1cc(=O)oc2ccc(C)cc12 | 2.6% | 6.4%
C=CCN(Cc1cccs1)C(=O)C1CCC1 | -6.4% | -3.2%
COc1ccc(OC)c(NS(=O)(=O)c2cc(-c3cnc(C)o3)ccc2C)c1 | 12.1% | 238.6%
CCOc1ccccc1Oc1ccc(CNC(=O)c2nccnc2N)cn1 | 15.8µM* | 14.1µM*
Cc1nc2ccccc2c(=O)n1-c1ccc(NC(=O)c2cccc([N+](=O)[O-])c2)cc1 | 7.0% | -21.6%
CCC(=O)N(CCC1(c2ccc(C)cc2)CCOC(C)(C)C1)Cc1ccccc1 (stereo not given) | -25.3% | 88.8%
SMILES | FMDV antiviral | FMDV Renilla
COC(=O)c1cc(OC(=O)/C=C/c2ccc3ccccc3n2)cc(C(=O)OC)c1 | 5.0% | -12.1%[1.06 µM]
Cc1ccccc1CN1CCC(N2CCCCCC2)CC1 | 25.1µM* | ?
CC(=O)c1c(C)[nH]c(C(=O)OC(C)c2nnc(-c3cccc(C)c3)o2)c1C (stereo not given) | -26.7% | 0.0%
O=C(c1ccc(C#Cc2ccccc2)cc1)N1CCN(Cc2ccccc2)CC1 | 55.6% | -6.3%
COc1ccc(NC(=O)Cn2c(=O)oc3cc(S(=O)(=O)N4CCC(C)CC4)ccc32)c(OC)c1 | ? | 10µM*
COc1ccccc1OCCn1cc(C(C)=O)c2ccccc21 | ? | 15.8µM*
NC(=O)CC1CCN(C(=O)c2cc(=O)c3ccccc3o2)CC1 | -1.6% | -8.3%
Nc1nccnc1C(=O)NCc1ccnc(Oc2ccc(F)cc2)c1 | ? | 12.6µM*
Cc1ccc(-c2ocnc2C(=O)Nc2ccccc2C)s1 | 26.9% | 2.6%
CCN(CC)S(=O)(=O)c1ccc2oc(SC(C(=O)NC3CC3)c3ccccc3)nc2c1 (stereo not given) | 5.1% | 5.8%
O=C(c1n[nH]c(=O)c2ccccc12)N1CCN(CC(F)(F)F)CC1 | 37.8% | 17.3%
COc1ccccc1CN1CCC(Cc2ccccc2)CC1 | -2.8% | -6.7%
COCCOc1ccc(C(=O)/C=C/c2cc(OC)c(OC)c(OC)c2)cc1 | ? | 28.2µM*
Cc1ccccc1OCC(=O)Nc1ccc2nc(SCCOc3ccccc3)sc2c1 | -11.1% | -1.4%
Cc1ccccc1CC(=O)Nc1cccc2ncccc12 | 20.9% | 8.9%
Cc1cc(C(=O)Cn2cnc3c2c(=O)n(C)c(=O)n3C)c(C)n1C | 0.0% | 41.8%
CCOc1cc(Br)c(/C=C2/NC(=O)NC2=O)cc1OC | 2.82µM* | ?
Cc1nc2ccccc2c(=O)n1-c1ccc(NC(=O)c2ccc([N+](=O)[O-])cc2)cc1 | ? | 2.82µM*
CCc1ccc(NS(=O)(=O)c2cc(-c3ccno3)oc2C)cc1 | 20.8% | 203.9%

Screening data (PubChem BioAssay)
